PubChem BioAssay AID1671448 (Corson Lab, School of Medicine, Indiana University, 2021)
Hit rate of the full screen: of about 20,000 compounds, about 660 (3.3%) were called active.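 How the source made its calls: active means enzyme reaction rate more than 3 SD below the solvent-only control wells on the same plate; inactive means the rest.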 What follows is part of a selection rich in actives, with near analogues and random picks from the rest.

Molecular target: Ferrochelatase, mitochondrial (Homo sapiens) (UniProt P22830)
Sequence (P22830 whole entry, looked up): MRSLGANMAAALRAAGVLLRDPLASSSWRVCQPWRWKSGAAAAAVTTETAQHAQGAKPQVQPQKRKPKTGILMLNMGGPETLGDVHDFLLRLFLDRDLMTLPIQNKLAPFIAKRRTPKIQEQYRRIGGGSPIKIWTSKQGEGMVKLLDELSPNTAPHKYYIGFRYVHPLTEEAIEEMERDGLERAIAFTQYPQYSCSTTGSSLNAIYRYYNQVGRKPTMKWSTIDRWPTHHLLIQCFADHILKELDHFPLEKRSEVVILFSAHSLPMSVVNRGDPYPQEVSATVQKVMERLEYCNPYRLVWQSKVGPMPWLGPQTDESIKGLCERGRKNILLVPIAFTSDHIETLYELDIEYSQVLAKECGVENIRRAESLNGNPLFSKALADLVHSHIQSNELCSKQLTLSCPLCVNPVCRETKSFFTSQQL
Experiment: inhibitors of human ferrochelatase, primary screen, biochemical, purified FECH, Ni-mesoporphyrin absorbance (AID 1671448)
Settings: Ni-mesoporphyrin absorbance 550 nm, screened at 10 µM (by protocol)

| Structure (SMILES) | outcome |
| --- | --- |
| CNCc1cc(-c2ccc(C)c3ncccc23)ccc1OC | inactive |
| Cc1ccc(-c2cc(Nc3ccc(C(N)=O)cc3)nc(C)n2)cc1 | inactive |
| Cc1cccc(C(C(=O)NC2CCN(S(C)(=O)=O)CC2)N(C)C)c1 (stereo not drawn) | inactive |
| COc1ccc(C(=O)N2CCc3[nH]nc(-c4ccc(F)c(F)c4)c3C2)c(O)c1 | inactive |
| Cc1ccnc(C(NC(=O)c2ccccc2-n2cncn2)C2CC2)c1 (stereo not drawn) | inactive |
| Cc1nc(C(C)C)sc1CNC(=O)c1cn(CC2CCCNC2)nn1 (stereo not drawn) | inactive |
| Cn1c(=O)n(CC(=O)N2CCOCC2)c(=O)c2cnc(-c3ccccc3)nc21 | active |
| CCOC(=O)CCc1c(C)nc2nc(CNc3ccccc3F)[nH]n2c1=O | active |
| Cc1cc2nc(COc3ccc(Cl)cc3NC(=O)COc3ccccc3C)cc(=O)n2o1 | inactive |
| CCOC(=O)Cn1c(=O)n(-c2ccc(F)cc2)c2nc(-c3cccs3)nc(C(N)=O)c21 | inactive |
| COC(C)(C)Cn1ccnc1-c1ccc(Oc2ncccn2)cc1 | inactive |
| Cc1cc(F)cc(-c2c(-c3ccccc3)ncn2CCN2CCC(O)CC2)c1 | active |
| CCCOc1cccc(-c2c(Nc3ccccc3)oc3c2c(=O)n(C)c(=O)n3C)c1 | inactive |
| CCc1ccc(S(=O)(=O)Nc2ccc(Sc3c(CC)c(C)nc4ncnn34)cc2)cc1 | active |
| CCOc1ccc(NC(=O)Nc2c(C)nc3nc(C4CC4)[nH]n3c2=O)cc1 | inactive |
| COc1ccc(CNc2nc3nc(CNc4ccc(Br)cc4)cc(=O)n3[nH]2)cc1 | inactive |
| CCc1ccc(S(=O)(=O)N2CCN(Cc3nc4cccnc4n3-c3ccccc3)CC2)cc1 | inactive |
| CCOc1ccc(-c2nc(CSc3nc4c(c(=O)[nH]3)CCCC4)c(C)o2)cc1OC | inactive |
| COCc1nc2cccnc2n1C1CCN(S(=O)(=O)c2ccc(C)c(C)c2)CC1 | inactive |
| O=C1CC(c2cccnc2)c2cnn(CC3CC3)c2N1 (stereo not drawn) | inactive |
| CC(C)CN1CCOC(CCNC(=O)c2cncs2)C1 (stereo not drawn) | inactive |
| c1cc(CN2CCOCC2)cc(-c2ccc(NC3CCCC3)nn2)c1 | active |
| CCc1c(C)nc2ncnn2c1Sc1ccc(NC(=O)c2cc(OC)cc(OC)c2)cc1 | active |
| COc1cccc2c1OCC(CN1CCC(O)(c3ccc(C)cn3)CC1)=C2 | inactive |
| COc1ccc(N2C(=O)CCS2(=O)=O)cc1S(=O)(=O)Nc1ccc(C(C)C)cc1 | inactive |
| COc1ccc(-c2cc3n(n2)CCC(=O)N3Cc2ccc(C(=O)NCCN3CCCC3)cc2)cc1 | inactive |
| Cc1cc(C)c(-c2c(-c3ccccc3)ncn2CCOCCO)c(C)c1 | inactive |
| CCn1cc(CN2CCN(C)C3(CCN(C(=O)c4ccco4)CC3)C2)cn1 | inactive |
